Most compounds without a hit are left out; they make up all but 2.2% or so of the library.
Mito fusion act: qHTS Assay for Small Molecule Inhibitors of Mitochondrial Division or Activators of Mitochondrial Fusion | hit rate 0.23% among 320,000 | S. cerevisiae fusion-defective mutant growth rescue, CellTiterGlo 48 h | Potency, µM (top dose mostly 46.1 µM), hits mostly activators | AID 485298, 2010; note: nearly all actives have a fitted effect of over 45% in size
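Temperature-sensitive fusion-defective S. cerevisiae (e.g. fzo1-1, mgm1-5) were grown with compound in YPEG medium (3% ethanol, 3% glycerol) for 48 hours at 37C. Growth rescue was measured as viability by CellTiterGlo luminescence after 10 minutes at ambient.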
Abeta rescue: qHTS for compounds that reverse cellular toxicity of Amyloid beta (A-beta) peptide in yeast: Primary Screen; Potency, µM (doses to about 46.1 µM), usual class: activators; AID 1347071, 2019; hit rate 0.063% among 410,000; yeast expressing A-beta42, growth rescue, OD600, 48 h; response scale: 0% DMSO, 100% iron-clioquinol control; note: nearly all actives have a fitted effect of over 55% in size
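Growth rescue measured by 600 nm absorbance after 48 h yeast culture at 30 C with compound. Values normalized between DMSO and an equimolar ferric chloride plus clioquinol control.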
FUS suppressor: qHTS for Suppressors of FUS Proteinopathy: Primary screen using FUS-linked yeast assay; S. cerevisiae FUS-expressing, growth rescue, OD600, 24 h; Potency, µM (highest dose often 76.6 µM), usual class: activators; hit rate 0.24% among 390,000; AID 1347120, 2019; note: nearly all actives have a fitted effect of over 55% in size
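Yeast expressing FUS under galactose induction, OD 0.005 in 2% galactose medium; compounds in a dilution series, 24 h at 30C. Growth rescue by absorbance at 600 nm; CP55940 positive control, DMSO negative.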
aSyn rescue: qHTS of alpha-syn Inhibitors | Yeast expressing alpha-synuclein, growth rescue, BacTiter-Glo, 24 h | Potency, µM (doses to about 46.1 µM), hits mostly activators | hit rate 0.14% among 370,000 | AID 652106, 2013; note: nearly all actives have a fitted effect of over 65% in size
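Readout is rescue of growth in alpha-synuclein-expressing yeast, so inhibitors of toxicity appear as activators. Growth after 24 hr at 30 deg C in galactose medium is quantified by luminescence.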
TDP-43 yeast inh: qHTS of TDP-43 Inhibitors; TDP-43 expressing yeast growth rescue, BacTiter-Glo, 24 h; Potency, µM (series often up to 46.1 µM), actives largely listed as activators; hit rate 1.8% among 410,000; AID 652104, 2013; note: nearly all actives have a fitted effect of over 50% in size
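In this qHTS, compounds that restore growth of yeast expressing TDP-43 appear as activators. Cells (OD600=0.02, galactose medium, raffinose-pregrown) are incubated with compound 24 hr at 30 deg C and growth is quantified by BacTiter-Glo.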
Hits are given with their value; [ ] = remark or other dose. Calls come from the whole dose curve; as a rule, active = well fitted curve in the direction sought with a large enough effect; inconclusive = small, poorly fitted or top-dose-only effect, or another doubt; inactive = no such curve, though single readings can be large; an effect the other way counts as inactive or inconclusive.

`O=S(=O)(Nc1ccc(C(O)(C(F)(F)F)C(F)(F)F)cc1)c1ccc(Cl)c2nonc12` gave Abeta rescue inactive, FUS suppressor inactive, aSyn rescue inactive and TDP-43 yeast inh 20µM.
For Cc1ccccc1C[C@H](C(=O)O)N1C(=O)c2ccc(C(=O)O)cc2C1=O the results were Mito fusion act inactive.
`CC1(OC(=O)c2cccs2)C(=O)C=C2C=C(C3CC3)OC=C2C1=O` (stereo not drawn) gave Abeta rescue inactive, FUS suppressor inactive, aSyn rescue inactive and TDP-43 yeast inh 20µM.
Cc1cccc(Nc2nc(-c3ccncc3)cs2)c1 was read as Mito fusion act inactive, Abeta rescue inactive, FUS suppressor inactive, aSyn rescue inactive and TDP-43 yeast inh inconclusive.
CC(C)c1ccccc1OCCNC(=O)c1cccnc1 was read as Mito fusion act inactive, Abeta rescue inactive, FUS suppressor inactive, aSyn rescue inactive and TDP-43 yeast inh inactive[0.397 µM].
Screening CCC(=O)Nc1ccc2c(c1)C(=O)N(C)[C@@H]1CC[C@@H](CC(=O)NCCN3CCCCC3)O[C@H]1CO2 returned FUS suppressor inactive.
Screening CCC(=O)N(Cc1ccco1)c1nc(-c2ccc(OC)cc2)cs1 returned Mito fusion act inactive, Abeta rescue inactive, FUS suppressor inactive, aSyn rescue inactive and TDP-43 yeast inh inactive.
`Cc1cccc(C)c1-n1ncc(C(=O)NCc2ccc3c(c2)OCO3)c1C1CCN(C(=O)OC(C)(C)C)CC1` gave Abeta rescue inactive, FUS suppressor inactive and TDP-43 yeast inh inactive.
Screening Cc1ccc2c(c1)c1c(n2CC2COC(C)(C)O2)C(=O)CCC1 (stereo not drawn) returned Mito fusion act inactive, Abeta rescue inactive, FUS suppressor inactive, aSyn rescue inactive and TDP-43 yeast inh 12.6µM.
CCOC(=O)CNc1cccc(C(F)(F)F)c1 was read as Mito fusion act inactive, Abeta rescue inactive, FUS suppressor inactive, aSyn rescue inactive and TDP-43 yeast inh inactive[0.397 µM].
`O=C1CC(=C2c3ccccc3-c3ccccc32)C(=O)N1CCN1CCN(c2ccccc2)CC1` gave Abeta rescue inactive, FUS suppressor 40µM, aSyn rescue inactive and TDP-43 yeast inh inactive.
`C=CCn1c(N)c(C(=O)Nc2ccc(C)c(C)c2)c2nc3ccccc3nc21` gave Mito fusion act inactive, Abeta rescue inactive, FUS suppressor inactive, aSyn rescue inactive and TDP-43 yeast inh inactive.
`COc1cccc(Cn2cc(COC(=O)N3CCOCC3)nn2)c1` gave FUS suppressor inactive.
`O=C(NCCS(=O)(=O)N1CCN(c2ccc(F)cc2)CC1)c1cccc(C(F)(F)F)c1` gave Abeta rescue inconclusive, FUS suppressor inactive and TDP-43 yeast inh 10µM.
For CN(C)c1ccc(C(=O)Nc2c(C(=O)NC(C)(C)C)oc3ccccc23)cc1 the results were Abeta rescue inactive, FUS suppressor inactive and TDP-43 yeast inh inactive.
`Cc1cc(Nc2ccc(C(C)C)cc2)nc(-n2nc(C)cc2C)n1` gave Abeta rescue inactive, FUS suppressor inconclusive and TDP-43 yeast inh 20µM.
For COc1cccc(C(=O)Nc2ccc(C(=O)NCC3COc4ccccc4O3)cc2)c1 (stereo not drawn) the results were FUS suppressor inactive.
For Cc1ccc2c(c1)[C@H]1[C@H](CO2)[C@H](c2ccccc2)[C@]2(C)C(=O)N(Cc3ccc(F)cc3)CC(=O)N12 the results were Abeta rescue 16µM, FUS suppressor inactive, aSyn rescue inactive and TDP-43 yeast inh inactive.
CC(=O)CC[C@H]1CC[C@]2(CCCN(S(C)(=O)=O)C2)O1 was read as FUS suppressor inactive.
For CCCS(=O)(=O)c1c(S(=O)(=O)CCC)c2cc(C(C)(C)C)ccn2c1C(=O)c1ccccc1 the results were Abeta rescue inactive, FUS suppressor 18µM and TDP-43 yeast inh inactive.
For CCOC(=O)N1CCN(S(=O)(=O)c2ccc(OC)c3ccccc23)CC1 the results were Mito fusion act inactive, Abeta rescue inconclusive, FUS suppressor inactive, aSyn rescue inactive and TDP-43 yeast inh 12.6µM.
`O=C1C=C(c2cccc(Cl)c2)C[C@@H](c2ccc(Cl)cc2)C1` gave Mito fusion act inconclusive, Abeta rescue inactive, FUS suppressor inconclusive, aSyn rescue inactive and TDP-43 yeast inh inactive.
Screening Cc1ccc(Nc2nc(Nc3ccc(Cl)cc3)nc(N3CCOCC3)n2)cc1 returned aSyn rescue inactive.
Screening Cc1ccc(-c2ccc(/C=N/NC(N)=S)o2)cc1 returned Mito fusion act inactive, Abeta rescue inconclusive, FUS suppressor inactive, aSyn rescue inactive and TDP-43 yeast inh inconclusive.
